Reference: PubChem BioAssay AID1159580 (chemical genetic matrix, 2015)
Several values for one entry are separate records, joined by “and”; a condition that tells them apart may be missing. Equal values may be shown once. In all, about 5,500 compounds went through this assay and about 2,000 (36%) were called active. Not shown: some 18% with an inconclusive outcome. No stated cut-off is given here; in the data, active means normalized growth mostly below about 0.91 (no sharp cut-off); inconclusive means no clear call, values can overlap the other calls; inactive means mostly above about 0.92. The list shows a part of the results.

Assay: chemical genetic growth profiling, strain panel (AID 1159580);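 further: tested at 20 µM; growth read once vehicle control cultures reached saturation at 30 °C; 1 = growth at the plate median or of vehicle wells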
Conditions: S. cerevisiae deletion strains, growth OD

Measured: normalized growth

CCOC(=O)[C@H](CCc1ccccc1)N[C@@H](C)C(=O)N1Cc2ccccc2C[C@H]1C(=O)O
inactive: locus YAL021C, strain ccr4, stronger effect = lower value 0.993 | locus YAL026C, strain drs2, stronger effect = lower value 0.981 | locus YAL030W, strain snc1, stronger effect = lower value 1 | locus YBL061C, strain skt5, stronger effect = lower value 0.99 | locus YBR009C, strain hhf1, stronger effect = lower value 1.02 | locus YBR021W, strain FUR4, stronger effect = lower value 1.01 | locus YBR023C, strain chs3, stronger effect = lower value 0.984 | locus YBR171W, strain sec66, stronger effect = lower value 0.997 | locus YBR229C, strain ROT2, stronger effect = lower value 1 | locus YBR231C, strain swc5, stronger effect = lower value 1 | locus YBR279W, strain paf1, stronger effect = lower value 0.98 | locus YCL011C, strain gbp2, stronger effect = lower value 0.998 | locus YCL016C, strain dcc1, stronger effect = lower value 0.963 | locus YCL029C, strain bik1, stronger effect = lower value 1.01 | locus YCL061C, strain MRC1, stronger effect = lower value 1.01 | locus YCL069W, strain vba3, stronger effect = lower value 0.986 | locus YCR088W, strain abp1, stronger effect = lower value 1 | locus YDL005C, strain med2, stronger effect = lower value 1.01 | locus YDL035C, strain GPR1, stronger effect = lower value 1.02 | locus YDL040C, strain nat1, stronger effect = lower value 1 | locus YDL074C, strain BRE1, stronger effect = lower value 0.996 | locus YDL101C, strain DUN1, stronger effect = lower value 1.01 | locus YDL134C, strain PPH21, stronger effect = lower value 1 | locus YDL185W, strain tfp1, stronger effect = lower value 1.01 | locus YDL192W, strain arf1, stronger effect = lower value 1.01 | locus YDR001C, strain nth1, stronger effect = lower value 1 | locus YDR069C, strain doa4, stronger effect = lower value 1 | locus YDR101C, strain arx1, stronger effect = lower value 0.999 | locus YDR137W, strain rgp1, stronger effect = lower value 0.983 | locus YDR159W, strain sac3, stronger effect = lower value 0.964 | locus YDR162C, strain NBP2, stronger effect = lower value 1.01 | locus YDR195W, strain ref2 0.965 | locus YDR297W, strain sur2, stronger effect = lower value 1.01 | locus YDR318W, strain mcm21, stronger effect = lower value 1.01 | locus YDR334W, strain swr1, stronger effect = lower value 1.02 | locus YDR335W, strain msn5, stronger effect = lower value 0.984 | locus YDR388W, stronger effect = lower value 1.01 | locus YDR392W, strain spt3, stronger effect = lower value 0.931 | locus YDR502C, strain sam2, stronger effect = lower value 1.03 | locus YEL003W, strain gim4, stronger effect = lower value 1.02 | locus YEL037C, strain rad23, stronger effect = lower value 1.01 | locus YEL061C, strain CIN8 (second series), stronger effect = lower value 1.03 | locus YEL061C, strain CIN8, stronger effect = lower value 1.01 | locus YER015W, strain faa2, stronger effect = lower value 1.01 | locus YER016W, strain bim1, stronger effect = lower value 1.02 | locus YER110C, stronger effect = lower value 1.01 | locus YER111C, strain swi4, stronger effect = lower value 0.989 | locus YER155C, strain BEM2 (second series), stronger effect = lower value 1.06 | locus YER155C, strain BEM2, stronger effect = lower value 0.995 | locus YER167W, strain BCK2, stronger effect = lower value 1.01 | locus YFR010W, strain ubp6, stronger effect = lower value 0.998 | locus YGL078C, strain dbp3, stronger effect = lower value 1.01 | locus YGL086W, strain mad1, stronger effect = lower value 1 | locus YGL167C, strain pmr1, stronger effect = lower value 1 | locus YGL173C, strain kem1, stronger effect = lower value 0.993 | locus YGL227W, strain vid30, stronger effect = lower value 0.986 | locus YGL240W, strain doc1, stronger effect = lower value 1.02 | locus YGL248W, strain PDE1, stronger effect = lower value 1 | locus YGL253W, strain hxk2, stronger effect = lower value 0.926 | locus YGR078C, strain PAC10, stronger effect = lower value 1 | locus YGR135W, strain pre9, stronger effect = lower value 1.03 | locus YGR229C, strain SMI1, stronger effect = lower value 1.02 | locus YGR252W, strain gcn5, stronger effect = lower value 0.999 | locus YHR013C, strain ard1, stronger effect = lower value 0.953 | locus YHR027C, strain rpn1, stronger effect = lower value 1.01 | locus YHR030C, strain SLT2, stronger effect = lower value 1.01 and 0.988 | locus YHR079C, strain IRE1 (second series), stronger effect = lower value 1.01 | locus YHR079C, strain IRE1, stronger effect = lower value 0.976 | locus YHR094C, strain hxt1, stronger effect = lower value 1 | locus YHR129C, strain ARP1, stronger effect = lower value 1 | locus YHR142W, strain chs7, stronger effect = lower value 0.935 | locus YHR200W, strain rpn10, stronger effect = lower value 1.01 | locus YIL066C, strain RNR3, stronger effect = lower value 1.01 | locus YIL073C, strain SPO22, stronger effect = lower value 1.08 | locus YIL125W, strain kgd1, stronger effect = lower value 1 | locus YIR030C, strain dcg1, stronger effect = lower value 1.01 | locus YJL092W, strain hpr5, stronger effect = lower value 1.01 | locus YJL095W, strain BCK1 (second series), stronger effect = lower value 1.01 | locus YJL095W, strain BCK1, stronger effect = lower value 0.988 and 0.991 | locus YJL115W, strain asf1, stronger effect = lower value 1.01 | locus YJL129C, strain trk1, stronger effect = lower value 0.983 | locus YJL134W, strain LCB3, stronger effect = lower value 1.01 | locus YJL154C, strain vps35, stronger effect = lower value 1.02 | locus YJL164C, strain tpk1, stronger effect = lower value 1 | locus YJL166W, strain qcr8, stronger effect = lower value 1.03 | locus YJL168C, strain set2, stronger effect = lower value 1.01 | locus YJL187C, strain SWE1 (second series), stronger effect = lower value 1 | locus YJL187C, strain SWE1, stronger effect = lower value 1.01
